Measurements from PubChem BioAssay AID651919 (Sanford-Burnham Center for Chemical Genomics, 2012).
Several values for one entry are separate records, joined by “and”; a condition that tells them apart may be missing. Equal values may be shown once.

Molecular target: C-X-C chemokine receptor type 5 (Homo sapiens) (UniProt P32302)
Test: CXCR6 and CXCR5 receptor antagonist panel, profiling panel, selectivity assay for CXCR6 antagonist project, cell-based, CHO-K1 PathHunter beta-arrestin, luminescence, set 4 (AID 651919)
Settings: run 1, at 79 µM (top of the series)

Going from `COc1ccc(C(=O)NC2CC3CCCC(C2)N3CC(=O)Nc2ccc(F)cc2)cc1` (centres undefined) to `COc1ccc(C(=O)NC2CC3CCCC(C2)N3CC(=O)Nc2ccc(Cl)cc2)cc1` (centres undefined), the inhibition rises from -9.29% to 34.5%.

Going from `COc1cc(OC)cc(C(=O)NC2CC3CCCC(C2)N3CC(=O)Nc2ccc(F)cc2)c1` (centres undefined) to `COc1cc(OC)cc(C(=O)NC2CC3CCCC(C2)N3CC(=O)Nc2ccc(Cl)cc2)c1` (centres undefined), the inhibition falls from 32.4% to 22.6%.

First: COc1cccc(C(=O)NC2CC3CCCC(C2)N3CC(=O)Nc2ccccc2)c1 (centres undefined)
Second: COc1ccc(C(=O)NC2CC3CCCC(C2)N3CC(=O)Nc2ccccc2)cc1 (centres undefined)
The inhibition of the first is higher: 10.5% for the first, 3.68% for the second.

Compared with `O=C(CN1C2CCCC1CC(NC(=O)c1ccc3c(c1)OCO3)C2)Nc1ccccc1` (centres undefined), `Cc1ccc(NC(=O)CN2C3CCCC2CC(NC(=O)c2ccc4c(c2)OCO4)C3)cc1` (centres undefined) is higher in inhibition: 27.8% for the first, 42% for the second.

Going from `COc1ccc(C(=O)NC2CC3CCCC(C2)N3CC(=O)Nc2ccc(F)cc2)cc1OC` (centres undefined) to `COc1ccc(C(=O)NC2CC3CCCC(C2)N3CC(=O)Nc2ccc(C)cc2)cc1OC` (centres undefined), the inhibition rises from 1.06% to 22.7%.

Going from `COc1ccc(NC(=O)CN2C3CCCC2CC(NC(=O)c2cc(OC)c(OC)c(OC)c2)C3)cc1` (centres undefined) to `COc1cc(C(=O)NC2CC3CCCC(C2)N3CC(=O)Nc2ccc(C)cc2)cc(OC)c1OC` (centres undefined), the inhibition rises from -6.42% to 2.28%.

Going from `COc1cc(OC)cc(C(=O)NC2CC3CCCC(C2)N3CC(=O)Nc2ccccc2)c1` (centres undefined) to `COc1cc(OC)cc(C(=O)NC2CC3CCCC(C2)N3CC(=O)Nc2ccc(C)cc2)c1` (centres undefined), the inhibition falls from 37.4% to 8.41%.

Going from `COc1cccc(C(=O)NC2CC3CCCC(C2)N3CC(=O)Nc2ccc(C)cc2)c1` (centres undefined) to `COc1cccc(C(=O)NC2CC3CCCC(C2)N3CC(=O)Nc2ccc(F)cc2)c1` (centres undefined), the inhibition falls from 44.1% to -4.11%.

First: COc1ccc(NC(=O)CN2C3CCCC2CC(NC(=O)c2cccc(OC)c2)C3)cc1 (centres undefined)
Second: COc1cccc(C(=O)NC2CC3CCCC(C2)N3CC(=O)Nc2ccc(Cl)cc2)c1 (centres undefined)
The inhibition of the first is higher: 8.8% for the first, -2.39% for the second.

Compared with `COc1ccc(NC(=O)CN2C3CCCC2CC(NC(=O)c2cc(OC)cc(OC)c2)C3)cc1` (centres undefined), `COc1ccc(NC(=O)CN2C3CCCC2CC(NC(=O)c2ccc(OC)c(OC)c2)C3)cc1` (centres undefined) is lower in inhibition: 22.9% for the first, -3.99% for the second.

First: COc1ccc(C(=O)NC2CC3CCCC(C2)N3CC(=O)Nc2ccccc2)cc1OC (centres undefined)
Second: COc1ccc(C(=O)NC2CC3CCCC(C2)N3CC(=O)Nc2ccc(Cl)cc2)cc1OC (centres undefined)
The inhibition of the first is higher: 16.5% for the first, 0.551% for the second.

First: O=C(CN1C2CCCC1CC(NC(=O)c1ccc3c(c1)OCO3)C2)Nc1ccc(Cl)cc1 (centres undefined)
Second: O=C(CN1C2CCCC1CC(NC(=O)c1ccc3c(c1)OCO3)C2)Nc1ccc(F)cc1 (centres undefined)
The inhibition of the first is higher: 44.8% for the first, 6.87% for the second.

Going from `COc1ccc(C(=O)NC2CC3CCCC(C2)N3CC(=O)Nc2ccc(C)cc2)cc1` (centres undefined) to `COc1ccc(NC(=O)CN2C3CCCC2CC(NC(=O)c2ccc(OC)cc2)C3)cc1` (centres undefined), the inhibition falls from 22.2% to -6.48%.

Compared with `COc1ccc(NC(=O)CN2C3CCCC2CC(NC(=O)c2ccc4c(c2)OCO4)C3)cc1` (centres undefined), `COc1cc(C(=O)NC2CC3CCCC(C2)N3CC(=O)Nc2ccc(F)cc2)cc(OC)c1OC` (centres undefined) is lower in inhibition: 21% for the first, 1.06% for the second.

Going from `COc1ccc(CN2C3CCCC2CC(NC(=O)c2cc(OC)c(OC)c(OC)c2)C3)cc1` (centres undefined) to `COc1cc(C(=O)NC2CC3CCCC(C2)N3CC(=O)Nc2ccc(Cl)cc2)cc(OC)c1OC` (centres undefined), the inhibition falls from 37% to -11.9%.

Compared with `O=C(CN1C2CCCC1CC(NC(=O)c1ccccc1)C2)Nc1ccccc1` (centres undefined), `COc1ccccc1NC(=O)CN1C2CCCC1CC(NC(=O)c1cc(OC)c(OC)c(OC)c1)C2` (centres undefined) is higher in inhibition: 8.48% for the first, 10.1% for the second.

In the case of `COc1cc(C(=O)NC2CC3CCCC(C2)N3CC(=O)Nc2ccccc2Cl)cc(OC)c1OC` (centres undefined), the inhibition is reported as 29.2% and 16%.
With `COc1cc(C(=O)NC2CC3CCCC(C2)N3CC(=O)Nc2ccccc2)cc(OC)c1OC` (centres undefined) the inhibition was 8.6% and 15.6%.
